# Sm TGR inh = qHTS Assay for the Inhibitors of Schistosoma Mansoni Peroxiredoxins; Schistosoma mansoni thioredoxin glutathione reductase (TGR), Q962Y6; purified TGR, DTNB reduction, TNB absorbance 405 nm; Potency, µM (series often up to 114 µM), most hits filed as inhibitors; actives 3% (n = 360,000); AID 485364, 2010; also: nearly all actives have a fitted effect of over 60% in size
#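 Kinetic colorimetric format: TGR-catalysed, NADPH-driven DTNB reduction monitored via TNB absorbance. Enzyme dispensed at 20 nM; compound exposure 15 min at room temperature before reaction start.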
# Pf growth 48h = Primary qHTS for delayed death inhibitors of the malarial parasite plastid, 48 hour incubation. P. falciparum luciferase growth in erythrocytes, 48 h. Potency, µM (highest dose often 28.7 µM), hits mostly inhibitors. actives 5.9% (n = 310,000). AID 504832, 2011
#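 Luciferase-expressing parasites in RBCs, 2% Hct / 0.1% parasitemia final; RPMI 1640 + 0.5% Albumax; 37 C, 5% CO2, one generation; luminescence read-out, lower signal = inhibition.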
# HCMV antiviral = qHTS Assay for inhibitors of the human cytomegalovirus (HCMV); HFF cells, HCMV-luciferase reporter, 72 h; stronger effect = lower value; activity change, negative = inhibition, % at 57.5 µM; AID 1259415, 2018; actives 4.5% (n = 410,000); in the data active = activity change below about -60%; inconclusive = no clear call, values can overlap the other calls; inactive = above about -39%
#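 Two compound doses tested in HFFs infected with HCMV-luciferase, MOI 1 PFU/cell, 72 h at 37C. Lysate luminescence read with OneGlo; data normalized against buffer-only and 10uM Salinomycin inhibitor controls.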
# FBPA Giardia inh = qHTS Assay for Inhibitors of Fructose-1,6-bisphosphate Aldolase from Giardia Lamblia | purified Giardia FBPA | Potency, µM (doses to about 59.6 µM), hits mostly inhibitors | actives 0.71% (n = 290,000); also: nearly all actives have a fitted effect of over 55% in size
# Target sequence (A8B2U2 whole entry, looked up): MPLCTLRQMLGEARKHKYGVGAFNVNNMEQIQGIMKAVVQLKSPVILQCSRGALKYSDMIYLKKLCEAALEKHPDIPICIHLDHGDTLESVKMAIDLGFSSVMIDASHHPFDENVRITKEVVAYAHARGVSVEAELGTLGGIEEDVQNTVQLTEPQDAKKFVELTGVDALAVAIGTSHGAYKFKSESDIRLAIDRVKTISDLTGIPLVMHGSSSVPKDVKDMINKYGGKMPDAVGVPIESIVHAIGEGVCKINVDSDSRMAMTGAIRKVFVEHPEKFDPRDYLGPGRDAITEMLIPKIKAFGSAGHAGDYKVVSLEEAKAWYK
#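 Giardia FBPA (40 nM reagent) was preincubated 10 min at RT with compound (up to 57.5 uM final), then substrate plus GAPDH/TPI/NAD/arsenate coupling system with diaphorase/resazurin was added; resorufin fluorescence (525/598 nm) was read after 20 min.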
# Pf growth 96h = Primary qHTS for delayed death inhibitors of the malarial parasite plastid, 96 hour incubation; P. falciparum luciferase reporter growth, 96 h; Potency, µM (titrated, usually from 28.7 µM), actives largely listed as inhibitors; actives 6.9% (n = 320,000); AID 504834, 2011
#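 Delayed-death screen, second-generation endpoint: infected erythrocytes, 2% hematocrit, 0.05% parasitemia final; 96 hours at 37 C, 5% CO2; luciferase detection reagent; luminescence decrease equals reduced growth.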
# A number is an active result; 0 = inactive; ? = inconclusive; - = no result given. An excerpt weighted towards active compounds, which were near 14% of everything screened. Unless noted, calls follow the shape of the dose curve; as a rule, active = well fitted curve in the direction sought with a large enough effect; inconclusive = small, poorly fitted or top-dose-only effect, or another doubt; inactive = no such curve, though single readings can be large; an effect the other way counts as inactive or inconclusive.
SMILES,Sm TGR inh,Pf growth 48h,HCMV antiviral,FBPA Giardia inh,Pf growth 96h
O=C(O)CC(C(=O)Nc1ccc(Cl)cc1)N1CCCCCC1 (centres undefined),0,0,0,0,0
O=C(/C=C\c1ccccc1)Oc1cccc2cccnc12,0,?,0,?,5.9µM
O=C(O)[C@H]1[C@H](CO)[C@H]2Cn3c(cccc3=O)[C@@H]1N2S(=O)(=O)c1ccccc1F,-,-,0,-,-
CCC(CCNC(=O)c1ccccc1)(CCNC(=O)c1ccccc1)[N+](=O)[O-],-,-,0,-,-
O=C(Nc1nc2c(F)cc(F)cc2s1)c1ccc(S(=O)(=O)N2CCc3ccccc32)cc1,0,-,-99,-,-
CCOc1ccc(N(CC(=O)Nc2c(C)cc(C)cc2C)C2=NC3CS(=O)(=O)CC3S2)cc1 (centres undefined),-,-,0,-,-
COc1ccc(-n2c(=O)c(CCc3ccccc3)nc3cncnc32)cc1,-,-,-,0,-
COc1ccc(OC2CCN(S(=O)(=O)c3ccc(F)cc3)CC2)cc1,0,0,0,0,0
Cc1c(C(=O)Nc2cccc(Cl)c2)sc2nc3n(c(=O)c12)N=C(c1cccc(Br)c1)CS3,0,-,0,-,-
CCC(SC1=N/C(=C/c2ccccc2OC)C(=O)N1c1ccccc1)C(=O)Nc1cc(C)on1 (centres undefined),0,?,0,0,?
COc1ccc(-c2nc(C)ncc2N=Nc2ccccc2)cc1,0,9.3µM,0,0,3.7µM
CCS(=O)(=O)c1ccc(N=Nc2ccc(O)c3ncccc23)c(OC)c1,0,?,-92.1,0,?
Cc1ccc(SC[C@H](Cc2ccccc2)N2CCN(CC(C)C)CCC2=O)cc1,25.1µM,?,0,0,?
COc1ccccc1NC(=O)c1ccc(S(=O)(=O)N2CCCC2)cc1,0,-,0,0,0
CCN1CCN(Cc2c(O)ccc3c2O/C(=C\c2ccc(C)cc2)C3=O)CC1,?,5.2µM,0,0,2.3µM
COc1ccc(NC(=O)C(=O)NCC(c2ccco2)N2CCc3ccccc32)cc1 (centres undefined),0,0,-,-,0
COc1ccc2c3n([n+]([O-])c2c1)C(C)CN=C3c1ccc(Cl)cc1 (centres undefined),-,-,0,-,-
CN1CCN(c2ccc(S(=O)(=O)N3CCOCC3)cc2NC(=O)COc2ccc(C#N)cc2)CC1,-,-,0,-,-
Cc1cc(Cl)cc(C)c1OCCOCCNCc1ccccc1,0,?,0,?,15µM
Oc1ccc(NC(=S)Nc2ccccc2)cc1,0,0,?,0,0
CC(=O)O[C@H]1C[C@@H]2CCC3C(CC[C@@]4(C)[C@H]3C[C@H]([N+]3(C)CCCCC3)[C@@H]4OC(C)=O)[C@@]2(C)C[C@@H]1[N+]1(C)CCCCC1 (some centres undefined),-,-,-,0,-
COC(=O)C1=C(c2ccc(-c3ccccc3)c(F)c2)C[C@@H]2CC[C@H]1N2C(=O)NCCOc1ccccc1,0,3.3µM,0,-,?
O=C(Cn1ncc2c3ccccc3n(Cc3ccc(F)cc3)c2c1=O)N1CCC2(CC1)OCCO2,0,11.7µM,-,0,?
Cc1ccc(Cc2c(-c3cccc(Br)c3)nc3c(C)cc(Br)cn23)cc1,-,-,0,-,-
Cc1ccc(-c2nn(-c3ccccc3)cc2C(N)=O)o1,20µM,0,0,0,0
SMILES,Sm TGR inh,Pf growth 48h,HCMV antiviral,FBPA Giardia inh,Pf growth 96h
COc1cccc(C(c2nnnn2C2CCCC2)N2CCN(C/C=C/c3ccccc3)CC2)c1OC (centres undefined),-,-,0,-,-
OC(CNCc1ccc(F)cc1)(c1ccccc1)c1ccc(F)cc1 (centres undefined),0,2.6µM,0,0,1.7µM
CCN(CC)CCn1c(=N)n(CC(O)c2ccc(OC)c(OC)c2)c2ccccc21 (centres undefined),-,9.28µM,0,0,0
CC(C)(CNC(=O)c1ccccc1NS(C)(=O)=O)N1CCCCC1,0,0,0,0,0
Cc1cc(C(=O)N2CCC2(C)C(=O)O)c(C)o1 (centres undefined),-,-,0,-,-
CCOC(=O)C1=C(c2ccccc2)Nc2ncnn2C1c1ccc(C(=O)O)cc1 (centres undefined),0,0,0,0,0
COc1ccc(C2(c3ccc(OC)cc3)NC(=O)N(CC(=O)N(C)c3ccccc3)C2=O)cc1,0,0,0,-,0
COc1ccc(NC(=O)N2CCCC(c3ccccc3)C2)cc1 (centres undefined),0,0,0,0,2.1µM
COC(=O)N1C(=O)[C@@](c2ccccc2)(C2CCCCC2)N1C(=O)OC,12.6µM,0,0,0,0
Cc1ccccc1NC(=S)N(Cc1ccccn1)Cc1ccccc1Cl,0,?,?,0,?
CCc1cccc(C)c1NC(=O)COC(=O)CSCc1ccccc1,-,-,0,-,-
Cn1nc(-c2ccc(NCCO)c([N+](=O)[O-])c2)c2ccccc2c1=O,0,0,0,0,5.2µM
O=C(Cn1ncc2c3ccccc3n(Cc3ccc(F)cc3)c2c1=O)N1CCN(c2ncccn2)CC1,0,9.28µM,0,0,0
CCOC(=O)C1(Cc2ccccc2C)CCCN(C(=O)c2ccnn2C)C1 (centres undefined),0,0,0,0,?
COc1ccc(OC)c(NC(=O)Cn2c(=O)cc(C)c3c(C)nn(-c4cccc(Cl)c4C)c32)c1,0,-,?,-,-
O=C(CN1CCN(c2cccc(C(F)(F)F)c2)CC1)N(C1CC1)C1CCS(=O)(=O)C1 (centres undefined),0,0,?,-,?
COC(=O)c1ccc(NC(=O)CCCCCn2nnc3ccccc3c2=O)cc1,0,5.2µM,0,0,3.3µM
OC(CNCc1ccccc1)(c1ccc(F)cc1)c1ccc(F)cc1,0,4.7µM,0,0,2.1µM
NNc1ccc(S(=O)(=O)N2CCCCC2)cn1,0,?,0,0,0
Cc1oc(-c2ccc(C(=O)NCc3ccc(Cl)cc3)cc2)nc1CS(=O)(=O)c1ccccc1,?,-,-69,-,-
CC(C)C[C@H](NC(=O)c1nc[nH]c1C(=O)N[C@@H](CC(C)C)C(=O)OC(C)(C)C)C(=O)OC(C)(C)C,0,6.6µM,0,0,8.3µM
O=C(c1ccco1)N1CCN(c2c(-c3ccccc3)c3cc(Cl)ccc3[nH]c2=O)CC1,0,?,0,0,0
FC(F)(F)c1cccc(-c2cnc3ccc(C4CC4)nn23)c1,-,-,-82,-,-
Cc1cc(=O)n(Cc2cccc(F)c2)c2c1c(C)nn2-c1cccc(F)c1,0,-,0,-,-
O=C(Nc1nc(-c2ccccn2)cs1)c1cccc(S(=O)(=O)N2CCOCC2)c1,?,1.04µM,0,-,?
SMILES,Sm TGR inh,Pf growth 48h,HCMV antiviral,FBPA Giardia inh,Pf growth 96h
COc1ccc(F)cc1S(=O)(=O)NCC(c1ccco1)S(=O)(=O)c1ccc(F)cc1 (centres undefined),0.32µM,-,0,-,-
Cn1c2ccccc2c(=O)c2ccc(C#CC3(O)CCCCC3)cc21,0,0,?,0,0
O=C(CCc1nc(-c2ccccc2F)no1)NC1CCCCC1,0,0,0,0,-
COC(=O)CN1C(=O)CSc2ccc(S(=O)(=O)Nc3cccc(Br)c3)cc21,0,-,0,-,-
CCCCCCCCCCOC(=O)Cn1c(COc2ccccc2OC)[n+](C)c2ccccc21,0,1.65µM,?,0,?
Cc1ccc(-n2ncc3c(N4CCN(Cc5ccccc5)CC4)ncnc32)cc1,0,-,0,-,-
CCOC1=C2CN(S(=O)(=O)c3ccc(C)cc3)[C@H](c3ccc(CC)cc3)C[C@@H]2N(S(=O)(=O)c2ccc(C)cc2)[C@H](c2ccccc2)C1,-,-,-73.1,-,-

# Screens: PubChem BioAssay, National Center for Advancing Translational Sciences (NCATS)
